# Measurements taken from PubChem BioAssay AID504900 (The Scripps Research Institute Molecular Screening Center, 2011).
# The other results are listed elsewhere or left out. Unmarked numbers belong to inactive results. Active and inactive are the calls of the source. Cut-off read from the data, not from the text of the source: active = inhibition above about 32%; inactive = the rest.
# Target: Mu-type opioid receptor (Homo sapiens) + Delta-type opioid receptor (Homo sapiens) (UniProt P35372+P41143)
# Sequence (P35372 whole entry, looked up): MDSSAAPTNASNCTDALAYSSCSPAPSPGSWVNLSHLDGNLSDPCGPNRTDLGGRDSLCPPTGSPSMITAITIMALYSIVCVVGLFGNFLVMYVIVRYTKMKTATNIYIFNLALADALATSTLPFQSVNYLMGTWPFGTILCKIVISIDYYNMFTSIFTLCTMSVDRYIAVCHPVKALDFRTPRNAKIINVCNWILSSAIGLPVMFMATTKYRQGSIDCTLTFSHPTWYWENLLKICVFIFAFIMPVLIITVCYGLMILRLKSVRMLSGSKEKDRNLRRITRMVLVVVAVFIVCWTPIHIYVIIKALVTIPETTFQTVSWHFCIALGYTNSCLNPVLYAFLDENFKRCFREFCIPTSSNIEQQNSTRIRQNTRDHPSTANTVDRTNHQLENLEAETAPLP
# Sequence (P41143 whole entry, looked up): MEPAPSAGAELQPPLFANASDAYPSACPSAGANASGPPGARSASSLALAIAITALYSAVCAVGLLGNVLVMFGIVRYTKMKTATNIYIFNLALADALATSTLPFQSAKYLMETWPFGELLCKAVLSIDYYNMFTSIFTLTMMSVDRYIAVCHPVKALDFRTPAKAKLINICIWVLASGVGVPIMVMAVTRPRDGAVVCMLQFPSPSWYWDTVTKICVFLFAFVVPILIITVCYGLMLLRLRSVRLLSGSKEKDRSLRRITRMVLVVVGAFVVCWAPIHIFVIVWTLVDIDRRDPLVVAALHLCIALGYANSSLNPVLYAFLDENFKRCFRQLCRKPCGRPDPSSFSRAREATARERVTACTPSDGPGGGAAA
# Test: OPRM1-OPRD1 heterodimer inverse agonism – cell-based, luminescence, confirmation (AID 504900);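 note: 0% = cells with DMSO and 100% = wells lacking cells with DMSO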
# Conditions: cells expressing OPRM1/OPRD1 heterodimer, at 9.3 µM, hits give high values
row,Structure (SMILES),inhibition
1,N#CC1=C(N)C(C#N)(C#N)[C@H](c2ccsc2)[C@H]2COCC=C12,-0.3%
2,CN(C)/C=C1/Nc2ccccc2C1=O,-27.4%
3,Cc1cccc(C)c1NC(=O)C(Cl)C(=O)c1ccccc1 (centres undefined),-42.6%
4,Cc1ccc(C(=O)CNc2ccc(F)cc2)cc1,-20%
5,CCCCC(=O)NNC(=S)NC(=O)C(c1ccccc1)c1ccccc1,-427%
6,CCOC(=O)CN1C(=O)C(=O)c2cc(C)ccc21,-25.7%
7,Cc1ccc(NNC(=O)c2cccs2)cc1Cl,-17.7%
8,Cc1cccc(N=Nc2c(O)[nH]c3ccc(F)cc23)c1,20.6%
9,O=C(CCl)NNc1cccc(Cl)n1,69.8% (active)
10,O=C1C(=O)N(c2ccccc2)c2ccccc21,-11.8%
11,CC(C)OC(=O)CN1C(=O)C(=O)c2ccccc21,-355%
12,COc1cc(NS(=O)(=O)c2ccc3ccccc3c2)c2ncccc2c1,-82.7%
13,CCOC(=O)CN1C(=O)C(O)(CC(=O)c2ccccn2)c2ccccc21 (centres undefined),24.7%
14,CCOc1ccc(NC(=O)c2cccc3c2C(=O)N(CC2CCCO2)C3)cc1 (centres undefined),-4.18%
15,C=CCn1c(N)c(C(=O)OCC(C)C)c2nc3ccccc3nc21,14.8%
16,Oc1ccc(N=Nc2nccs2)c(O)c1,12.6%
17,CSCCC(NC(=O)COc1ccccc1)C(=O)OCC(=O)c1cc2ccccc2o1 (centres undefined),37.5% (active)
18,Cc1cccc2c1N(CC(=O)OC(C)C)C(=O)C2=O,-138%
19,Cc1ccc2c(c1)C(O)(CC(=O)c1cccnc1)C(=O)N2 (centres undefined),22.7%
20,O=[N+]([O-])/C=C/c1ccc2c(ccn2Cc2ccccc2)c1,-234%
21,O=C1C(=O)N(CC2COc3ccccc3O2)c2ccccc21 (centres undefined),15.2%
22,CN(O)C(=S)c1ccccc1,16.7%
23,CN(c1ccccc1)S(=O)(=O)c1ccc(NC(=O)COc2ccccc2)cc1,-21.8%
24,COC(=O)Cc1c(-c2[nH]c3ccccc3c2CC(=O)OC)[nH]c2ccccc12,-123%
